From the supplement of paper PMC13380429

System: Vero E6 infected with SARS-CoV-2
Experiment: inhibition of SARS-CoV-2 cytopathic effect; higher = more antiviral protection, active = above 15
Settings: 48 h

Measured: inhibition of SARS-CoV-2 cytopathic effect

OCc1ccc(O[C@@H]2O[C@H](CO)[C@@H](O)[C@H](O)[C@H]2O)cc1 [gastrodin]
inactive: 1 nM -0.38% | 8.33 nM -2.3% | 100 nM -2.66% | 833.33 nM -2.37% | 10000 nM -4.3%

O=C1C=CC[C@@H]2[C@H]3CCCN4CCC[C@@H](CN12)[C@@H]34 [sophocarpine]
inactive: 1 nM -8.47% | 8.33 nM -10.7% | 100 nM -12.4% | 833.33 nM -12.3% | 10000 nM -13.3%

CCCC(=O)N1CCCN(c2nc(N)c3cc(OC)c(OC)cc3n2)CC1 [bunazosin]
inactive: 1 nM -0.32% | 8.33 nM -1.38% | 100 nM 1.21% | 833.33 nM 0.02% | 10000 nM 0.07%

Cc1cc(C)c(CNC(=O)c2cc(-c3ccc(N4CCN(C)CC4)nc3)cc3c2c(C)cn3C(C)C)c(=O)[nH]1
inactive: 1 nM -3.53% | 8.33 nM -2.54% | 100 nM -3.49% | 833.33 nM -2.29% | 10000 nM -3.02%

CCc1nc(C)ccc1O [emoxipin]
inactive: 1 nM 1.2% | 8.33 nM 3.95% | 100 nM 1.53% | 833.33 nM 0.68% | 10000 nM 1.33%

NC(=O)c1cccc(N)c1 [3-amino-benzamide]
inactive: 1 nM -2.7% | 8.33 nM -0.97% | 100 nM -0.7% | 833.33 nM -1.13% | 10000 nM 0.61%

COCC1=C(C(=O)O)N2C(=O)[C@@H](NC(=O)/C(=N\OC)c3csc(N)n3)[C@H]2SC1 [cefpodoxime]
inactive: 1 nM -1.12% | 8.33 nM -1.09% | 100 nM -1.76% | 833.33 nM -0.98% | 10000 nM -1.12%

COc1ccc2[nH]c(SCc3ncc(C)c(OC)c3C)nc2c1 [omeprazole-sulfide]
inactive: 1 nM -13.8% | 8.33 nM -15.1% | 100 nM -15.8% | 833.33 nM -15.3% | 10000 nM -13.7%

COc1ccc2cc(CCC(C)=O)ccc2c1 [nabumetone]
inactive: 1 nM 0.72% | 8.33 nM 0.69% | 100 nM -4.19% | 833.33 nM -1.8% | 10000 nM -0.03%

C[C@H](Nc1ncnc2[nH]cnc12)c1nc2ccc(F)cc2c(=O)n1-c1ccccc1 [acalisib]
inactive: 1 nM 0.46% | 8.33 nM -0.64% | 100 nM 0.1% | 833.33 nM -0.64% | 10000 nM -5.35%

Nc1ccn([C@@H]2O[C@H](CO)[C@@H](O)C2(F)F)c(=O)n1 [gemcitabine]
inactive: 1 nM 1.67% | 8.33 nM 2.4% | 100 nM -0.88% | 833.33 nM -3.94% | 10000 nM 3.81%

Fc1ccc(Cn2c(NC3CCNCC3)nc3ccccc32)cc1 [tecastemizole]
inactive: 1 nM -7.23% | 8.33 nM -9.9% | 100 nM -11.8% | 833.33 nM -8.85% | 10000 nM -8.1%

C=Cc1cc(O)cc2nc(-c3ccc(O)c(F)c3)oc12 [prinaberel]
inactive: 1 nM 0.2% | 8.33 nM 0.74% | 100 nM 1.61% | 833.33 nM 0.55% | 10000 nM 0.56%

COc1ccc(/C=C\c2cc(OC)c(OC)c(OC)c2)cc1OP(=O)(O)O [fosbretabulin]
inactive: 1 nM 0.43% | 8.33 nM 0.77% | 100 nM -1.34% | 833.33 nM -0.84% | 10000 nM -0.38%

Cc1nc(C)c(-c2ccc(C3CCC(CC(=O)O)CC3)cc2)nc1C(N)=O (stereo not given)
inactive: 1 nM 5.02% | 8.33 nM 2.17% | 100 nM 0.91% | 833.33 nM 3.12% | 10000 nM -3.42%

O=C(CCCCCCCC(=O)NCCO)NCCO [adelmidrol]
inactive: 1 nM -2.2% | 8.33 nM 2.3% | 100 nM 5.54% | 833.33 nM -1.21% | 10000 nM 0.2%

O=C(O)c1cc(=O)c2c(OCC(O)COc3cccc4oc(C(=O)O)cc(=O)c34)cccc2o1 [cromoglicic-acid]
inactive: 1 nM -0.6% | 8.33 nM -0.04% | 100 nM -1.5% | 833.33 nM 0.49% | 10000 nM -0.11%

CCN(CC)CCOC(=O)C1(c2ccccc2)CCCC1 [caramiphen]
inactive: 1 nM -4.57% | 8.33 nM -4.75% | 100 nM -1.97% | 833.33 nM -0.96% | 10000 nM -3.45%

COc1ccccc1N1CCN(CCN2C(=O)CC3(CCCC3)CC2=O)CC1
inactive: 1 nM 0.12% | 8.33 nM 1.57% | 100 nM 2.97% | 833.33 nM 1.51% | 10000 nM 0.47%
